Compounds with a hit are over-represented: about 2.9% of the library has one in this group of screens.
Pf gametocyte = inhibitors of late stage P. falciparum gametocyte viability. AID 743093. inhibition, % at 10.9 µM. 0.065% of 150,000 active. P. falciparum stage V gametocytes, ATP luminescence, 24 h;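 active = inhibition above the mean plus 3 SD of compounds within the control limits, set per campaign, cut at about 38% in these data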
Mcl1-Noxa inh = disrupts binding of human Mcl-1 to Noxa peptide. TR-FRET Mcl-1/Noxa peptide binding, 2 h. inhibition, % at 21.7 µM. 1.5% of 220,000 active;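 active = compounds that cut the protein-peptide binding signal by more than 50% relative to plate controls in a single-dose test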;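 note: His-tagged Mcl-1 with rhodamine Noxa BH3 peptide and terbium anti-His antibody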
Bim-Mcl-1 = disrupts Bim peptide binding to human Mcl-1 | Q07820 | Bead-based flow cytometry, Bim peptide-Mcl-1 binding | inhibition, % at 10 µM | 0.1% of 190,000 active; in the data active = inhibition above about 40%
Hck-Nef inh = blocks Nef-activated human Hck kinase. 0.68% of 220,000 active. P08631. Recombinant Hck-YEEI plus Nef, Z-Lyte FRET kinase assay. inhibition, % at 20 µM;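 active = Hck-Nef kinase inhibition above about 50%, limit read from the data; inactive = inhibition below that limit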
Target sequence (P08631 whole entry, looked up): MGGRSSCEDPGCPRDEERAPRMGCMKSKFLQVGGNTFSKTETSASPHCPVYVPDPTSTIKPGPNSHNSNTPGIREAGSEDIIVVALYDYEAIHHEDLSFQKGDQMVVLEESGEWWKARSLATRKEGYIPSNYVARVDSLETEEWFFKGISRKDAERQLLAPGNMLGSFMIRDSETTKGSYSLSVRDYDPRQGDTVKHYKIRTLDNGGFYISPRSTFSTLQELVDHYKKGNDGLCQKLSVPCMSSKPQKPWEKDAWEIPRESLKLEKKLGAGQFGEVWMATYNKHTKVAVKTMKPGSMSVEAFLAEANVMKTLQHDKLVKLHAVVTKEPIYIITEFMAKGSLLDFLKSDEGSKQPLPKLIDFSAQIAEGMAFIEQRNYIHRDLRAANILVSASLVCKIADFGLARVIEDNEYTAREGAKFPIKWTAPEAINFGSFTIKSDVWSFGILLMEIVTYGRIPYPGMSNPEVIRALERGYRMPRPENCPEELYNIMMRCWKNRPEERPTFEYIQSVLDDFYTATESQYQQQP
14-3-3 Bad PPI = disrupts binding of bovine 14-3-3 zeta to phospho-Bad peptide | TR-FRET 14-3-3zeta/Dy647-pBad peptide displacement, 1 h | inhibition, % at 21.7 µM | 0.71% of 220,000 active;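 active = inhibition above about 70%, limit read from the data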
Mcl1-Bid inh = Mcl-1/Bid interaction inhibition; TR-FRET Mcl-1/Bid-Dy647 peptide binding, 1536-well; 0.97% of 220,000 active; Q07820; inhibition, % at 21.7 µM; AID 1021;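 active = compounds that cut the binding signal by more than half at the single screening dose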;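 note: His-tagged Mcl-1 with europium anti-His antibody binding Bid BH3 peptide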
A number is an active result; n = inactive; x = no result given; [ ] = remark or other dose.

SMILES | Pf gametocyte | Mcl1-Noxa inh | Bim-Mcl-1 | Hck-Nef inh | 14-3-3 Bad PPI | Mcl1-Bid inh
Cc1ccc(NC(=O)CN2C(=O)N/C(=C\c3cccn3-c3cccc(C(=O)O)c3)C2=O)cc1 | x | 63 | n | n | n | n
CCOc1ccc(CN2CCN(C(=O)c3cccc(F)c3)CC2)cc1 | n | n | n | n | 72.1 | 65.9
Cc1cc(=O)oc2c3c4c(cc12)OCCN4CCC3 | x | n | n | 72.3 | n | n
OC(Cn1ccnc1)c1ccc(Cl)cc1Cl (centres undefined) | x | n | n | n | n | n
CC(C)[C@H](NC(=O)c1ccco1)C(=O)OCc1cc(=O)n2c(n1)sc1ccccc12 | n | 59.6 | n | n | n | n
CCNC(=O)C12CCC(C)(c3nc4cc(C)c(C)cc4nc31)C2(C)C (centres undefined) | n | n | n | n | n | n
COC(=O)c1ccccc1NC(=O)COC(=O)c1ccc(C)c(NC(=O)c2ccco2)c1 | n | n | n | n | 88.5[fluorescence artefact?] | n
Cc1nn(CC(=O)N2CCOCC2)c(C)c1[N+](=O)[O-] | x | n | n | n | n | n
CCOCC(=O)Nc1ccc(S(=O)(=O)N2CCOCC2)cc1 | x | n | n | n | n | n
O=[N+]([O-])c1ccccc1/C=C/C=N/n1c(-c2ccc(Cl)cc2)n[nH]c1=S | n | n | n | n | 79.0 | n
CCN=c1scc(C)n1/N=C/c1cc(Br)c(O)c(OC)c1 | n | 63 | n | n | n | n
CCn1c(SCc2nc3sc(C(=O)O)c(C)c3c(=O)[nH]2)nc2ccccc21 | x | 77.1 | n | n | n | n
Cc1cccc(OCC(=O)Nc2ccc3c(c2)OCO3)c1C | x | n | n | n | n | n
N/C(=N\OC(=O)COc1ccc2ccccc2c1)c1cccnc1 | n | n | n | n | n | 61
Cc1cc(C)n(CC(=O)n2c(C)c(C)c3ccccc32)n1 | n | n | n | n | n | n
O=C(NNc1c(Cl)cccc1Cl)c1cccs1 | n | n | x | n | 91.3 | n
CC(C)c1nnc(NC(=O)CCC(=O)N2CCN(c3ccccn3)CC2)s1 | n | n | n | n | n | n
Cc1cc(O)ccc1Nc1nc(-c2cccnc2)cs1 | n | x | x | x | x | x
CCN(CC)C(=O)N1CCN(C(=O)N(CC)CC)CC1 | n | n | n | n | n | n
C=CCSC1=N/C(=C\C=C\c2ccco2)C(=O)S1 | x | 75.8 | n | n | n | n
CN(c1ccccc1)S(=O)(=O)c1ccc(C(=O)Nc2nnc(-c3ccco3)o2)cc1 | x | n | n | n | n | n
C#CCOCCOCCOCCNc1nc(N2CCN(C(=O)[C@H](CCC(=O)O)n3cc(C(N)CO)nn3)CC2)nc(N2CCN(C(=O)[C@H](Cc3ccc(O)cc3)n3cc(C(N)CC(C)C)nn3)CC2)n1 (some centres undefined) | x | n | n | n | n | n
Cc1cc(CN2CCCC(N3CCc4ccccc4C3)C2)cc(C)c1O (centres undefined) | n | x | x | x | x | x
CCc1nc(Nc2ccc3c(c2)OCO3)c2oc3ccccc3c2n1 | n | n | n | n | 70.1[fluorescence artefact?] | n
Cc1ccc(OCC(=O)NNC(=O)c2ccoc2C)c(Br)c1 | x | n | n | n | n | n
SMILES | Pf gametocyte | Mcl1-Noxa inh | Bim-Mcl-1 | Hck-Nef inh | 14-3-3 Bad PPI | Mcl1-Bid inh
CC(C)=CCC[C@](C)(O)C1CC[C@]2(C)C1[C@H](O)CC1[C@@]3(C)CC[C@H](O[C@@H]4O[C@H](CO)[C@@H](O)[C@H](O)[C@H]4O[C@@H]4O[C@H](CO)[C@@H](O)[C@H](O)[C@H]4O)C(C)(C)C3CC[C@]12C (some centres undefined) | n | x | x | x | x | x
C#CCOCCOCCOCCNc1nc(N2CCN(C(=O)[C@H](CCCCN)n3cc([C@@H](N)CO)nn3)CC2)nc(N2CCN(C(=O)[C@H](Cc3cc4ccccc4[nH]3)n3cc([C@@H](N)CC(C)C)nn3)CC2)n1 | x | n | n | n | n | 54
COc1ccc(/C=N/n2c(=O)[nH]c3c([nH]c4ccc(Br)cc43)c2=O)cc1CN1CCOCC1 | x | 54.1 | n | n | n | n
O=c1ccc2cc3c([nH]c4ccc(Br)cc43)oc-2c1O | x | 94.4 | n | n | n | n
Cc1cccn2c(=O)c3cc(C(=O)NC(C)C)c(=N)n(Cc4ccncc4)c3nc12 | x | n | n | 130 | n | n
CCOC(=O)Cc1c(C)c2ccc(N(CC)CC)cc2oc1=O | x | n | n | 106.6 | n | n
COC(=O)Cn1cc(C(=O)C(F)(F)F)c2ccccc21 | n | n | n | n | n | n
O=C(CN1CCCCC1)Nc1c2c(nc3ccccc13)N(c1ccccc1)CC2 | n | n | n | 91 | 71 | n
CCn1c(SCC(=O)N/N=C/C=C/c2ccco2)nnc1-c1ccccc1 | n | n | n | n | n | n
C/C(=C\c1ccccc1)C(=O)NCCCn1ccnc1 | x | n | n | n | n | n
Cc1ccc(Nc2cc(-n3cccn3)ncn2)c(C)c1 | n | n | n | n | n | n
